Experiment [1] concerns the target Ribosomal protein S6 kinase alpha-6 (Homo sapiens) (UniProt Q9UK32). Conditions: at 1 µM.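 Further: each value is a mean inhibition of RSK4 from a GSK PKIS panel screen.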
Experiment [2] deals with T1, Serine/threonine-protein kinase Sgk1 (Homo sapiens) (UniProt O00141).
T1 sequence (whole entry): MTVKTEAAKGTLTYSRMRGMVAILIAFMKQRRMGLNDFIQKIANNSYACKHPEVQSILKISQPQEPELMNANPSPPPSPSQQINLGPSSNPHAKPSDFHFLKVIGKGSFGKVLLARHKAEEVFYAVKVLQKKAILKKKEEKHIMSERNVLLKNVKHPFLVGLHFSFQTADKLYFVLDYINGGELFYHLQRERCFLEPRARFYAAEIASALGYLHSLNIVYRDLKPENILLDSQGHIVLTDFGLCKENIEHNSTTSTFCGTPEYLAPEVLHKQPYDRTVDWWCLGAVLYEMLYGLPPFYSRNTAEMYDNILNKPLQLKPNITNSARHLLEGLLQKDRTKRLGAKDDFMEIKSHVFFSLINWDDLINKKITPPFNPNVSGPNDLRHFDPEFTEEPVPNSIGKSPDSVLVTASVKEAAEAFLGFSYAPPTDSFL
Conditions: at 0.1 µM.

In experiment [3] the target is T1, Serine/threonine-protein kinase Sgk1 (Homo sapiens). Conditions: at 1 µM.
The target in experiment [4] is T2, Serine/threonine-protein kinase Sgk2 (Homo sapiens) (UniProt Q9HBY8).
T2 sequence (whole entry): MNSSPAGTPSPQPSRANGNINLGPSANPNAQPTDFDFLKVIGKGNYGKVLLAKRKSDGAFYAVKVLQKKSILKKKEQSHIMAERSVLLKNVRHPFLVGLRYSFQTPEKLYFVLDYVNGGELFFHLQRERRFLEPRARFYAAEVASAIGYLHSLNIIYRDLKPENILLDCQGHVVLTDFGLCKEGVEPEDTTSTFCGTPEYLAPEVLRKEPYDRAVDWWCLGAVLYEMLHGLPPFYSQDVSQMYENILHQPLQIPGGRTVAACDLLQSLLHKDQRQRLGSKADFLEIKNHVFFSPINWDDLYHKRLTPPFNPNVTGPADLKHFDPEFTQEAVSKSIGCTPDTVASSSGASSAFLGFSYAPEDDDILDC
Conditions: at 0.1 µM.

Experiment [5] has as its target T2, Serine/threonine-protein kinase Sgk2 (Homo sapiens). The settings on record: at 1 µM.
The target in experiment [6] is T3, Serine/threonine-protein kinase Sgk3 (Homo sapiens) (UniProt Q96BR1).
T3 sequence (whole entry): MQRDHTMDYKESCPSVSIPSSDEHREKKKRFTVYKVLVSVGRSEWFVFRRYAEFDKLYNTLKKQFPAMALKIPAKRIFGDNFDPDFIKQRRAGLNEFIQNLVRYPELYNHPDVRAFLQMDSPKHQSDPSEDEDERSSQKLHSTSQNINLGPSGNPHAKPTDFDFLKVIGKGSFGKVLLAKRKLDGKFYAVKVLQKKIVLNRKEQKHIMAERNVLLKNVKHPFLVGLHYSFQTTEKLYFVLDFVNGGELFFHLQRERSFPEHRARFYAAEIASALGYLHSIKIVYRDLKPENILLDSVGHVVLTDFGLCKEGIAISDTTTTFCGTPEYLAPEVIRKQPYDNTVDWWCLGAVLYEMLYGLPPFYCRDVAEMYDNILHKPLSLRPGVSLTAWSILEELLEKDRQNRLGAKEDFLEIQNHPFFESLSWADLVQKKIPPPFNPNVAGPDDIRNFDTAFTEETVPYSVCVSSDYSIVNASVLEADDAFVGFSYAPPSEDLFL
The settings on record: at 0.1 µM.

Experiment [7] deals with T3, Serine/threonine-protein kinase Sgk3 (Homo sapiens). The settings on record: at 1 µM.
Experiment [8] deals with 5'-AMP-activated protein kinase catalytic subunit alpha-1 (Homo sapiens) (UniProt Q13131). The settings on record: at 0.1 µM.
Chain of 5'-AMP-activated protein kinase catalytic subunit alpha-1 (Homo sapiens) (Q13131 whole entry, looked up): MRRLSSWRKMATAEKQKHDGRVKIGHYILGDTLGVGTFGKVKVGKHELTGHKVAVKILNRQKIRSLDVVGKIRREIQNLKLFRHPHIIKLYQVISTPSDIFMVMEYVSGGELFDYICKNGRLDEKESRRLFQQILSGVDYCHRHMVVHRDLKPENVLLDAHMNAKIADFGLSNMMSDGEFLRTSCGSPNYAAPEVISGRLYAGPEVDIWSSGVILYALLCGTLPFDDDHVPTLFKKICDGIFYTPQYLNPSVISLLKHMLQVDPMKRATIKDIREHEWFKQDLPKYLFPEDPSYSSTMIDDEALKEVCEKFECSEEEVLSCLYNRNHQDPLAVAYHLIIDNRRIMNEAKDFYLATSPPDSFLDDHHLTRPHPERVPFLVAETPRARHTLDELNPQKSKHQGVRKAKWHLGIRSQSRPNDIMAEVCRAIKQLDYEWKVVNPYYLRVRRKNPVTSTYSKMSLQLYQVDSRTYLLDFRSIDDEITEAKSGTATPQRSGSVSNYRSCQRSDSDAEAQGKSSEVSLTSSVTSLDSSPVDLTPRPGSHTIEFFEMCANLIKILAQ
Experiment [9] shares this target. Conditions: at 1 µM.
For experiment [10], the target named is 5'-AMP-activated protein kinase catalytic subunit alpha-2 (Homo sapiens) (UniProt P54646). Conditions: at 0.1 µM.
Chain of 5'-AMP-activated protein kinase catalytic subunit alpha-2 (Homo sapiens) (P54646 whole entry, looked up): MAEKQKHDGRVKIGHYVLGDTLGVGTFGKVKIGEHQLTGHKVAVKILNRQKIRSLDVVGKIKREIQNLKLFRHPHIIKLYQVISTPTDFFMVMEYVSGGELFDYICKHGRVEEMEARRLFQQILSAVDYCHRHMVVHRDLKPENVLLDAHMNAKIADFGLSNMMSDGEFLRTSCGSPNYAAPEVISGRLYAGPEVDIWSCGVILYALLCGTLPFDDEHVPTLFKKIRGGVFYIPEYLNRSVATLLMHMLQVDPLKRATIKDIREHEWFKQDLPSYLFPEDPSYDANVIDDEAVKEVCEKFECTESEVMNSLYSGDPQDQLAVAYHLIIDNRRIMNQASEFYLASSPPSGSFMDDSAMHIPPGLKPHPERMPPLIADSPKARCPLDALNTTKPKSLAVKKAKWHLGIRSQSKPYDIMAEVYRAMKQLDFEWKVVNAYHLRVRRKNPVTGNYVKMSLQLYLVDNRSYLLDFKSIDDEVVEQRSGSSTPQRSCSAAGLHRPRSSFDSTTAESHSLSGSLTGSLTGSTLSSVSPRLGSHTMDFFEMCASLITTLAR
Experiment [11] shares this target. Conditions: at 1 µM.
The target of experiment [12] is T4, NUAK family SNF1-like kinase 1 (Homo sapiens) (UniProt O60285).
T4 sequence (whole entry): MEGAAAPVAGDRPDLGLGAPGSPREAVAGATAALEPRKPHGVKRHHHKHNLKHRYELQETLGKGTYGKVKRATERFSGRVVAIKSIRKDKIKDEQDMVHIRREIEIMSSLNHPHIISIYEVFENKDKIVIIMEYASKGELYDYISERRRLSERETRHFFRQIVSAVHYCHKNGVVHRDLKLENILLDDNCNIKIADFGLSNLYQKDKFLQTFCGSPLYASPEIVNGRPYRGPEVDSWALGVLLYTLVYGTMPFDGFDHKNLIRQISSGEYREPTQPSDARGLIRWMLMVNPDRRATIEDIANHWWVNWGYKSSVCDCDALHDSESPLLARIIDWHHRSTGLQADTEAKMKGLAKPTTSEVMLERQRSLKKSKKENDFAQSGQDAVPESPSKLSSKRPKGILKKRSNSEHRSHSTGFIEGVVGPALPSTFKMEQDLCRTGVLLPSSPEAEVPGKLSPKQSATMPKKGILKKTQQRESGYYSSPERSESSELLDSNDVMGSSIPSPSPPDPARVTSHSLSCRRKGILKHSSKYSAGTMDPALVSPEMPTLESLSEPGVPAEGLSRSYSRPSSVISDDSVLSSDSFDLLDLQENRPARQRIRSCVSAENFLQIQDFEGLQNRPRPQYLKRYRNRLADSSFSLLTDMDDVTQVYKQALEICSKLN
The settings on record: at 0.1 µM.

Experiment [13] deals with T4, NUAK family SNF1-like kinase 1 (Homo sapiens). The settings on record: at 1 µM.
Experiment [14] deals with T5, Serine/threonine-protein kinase BRSK1 (Homo sapiens) (UniProt Q8TDC3).
T5 sequence (whole entry): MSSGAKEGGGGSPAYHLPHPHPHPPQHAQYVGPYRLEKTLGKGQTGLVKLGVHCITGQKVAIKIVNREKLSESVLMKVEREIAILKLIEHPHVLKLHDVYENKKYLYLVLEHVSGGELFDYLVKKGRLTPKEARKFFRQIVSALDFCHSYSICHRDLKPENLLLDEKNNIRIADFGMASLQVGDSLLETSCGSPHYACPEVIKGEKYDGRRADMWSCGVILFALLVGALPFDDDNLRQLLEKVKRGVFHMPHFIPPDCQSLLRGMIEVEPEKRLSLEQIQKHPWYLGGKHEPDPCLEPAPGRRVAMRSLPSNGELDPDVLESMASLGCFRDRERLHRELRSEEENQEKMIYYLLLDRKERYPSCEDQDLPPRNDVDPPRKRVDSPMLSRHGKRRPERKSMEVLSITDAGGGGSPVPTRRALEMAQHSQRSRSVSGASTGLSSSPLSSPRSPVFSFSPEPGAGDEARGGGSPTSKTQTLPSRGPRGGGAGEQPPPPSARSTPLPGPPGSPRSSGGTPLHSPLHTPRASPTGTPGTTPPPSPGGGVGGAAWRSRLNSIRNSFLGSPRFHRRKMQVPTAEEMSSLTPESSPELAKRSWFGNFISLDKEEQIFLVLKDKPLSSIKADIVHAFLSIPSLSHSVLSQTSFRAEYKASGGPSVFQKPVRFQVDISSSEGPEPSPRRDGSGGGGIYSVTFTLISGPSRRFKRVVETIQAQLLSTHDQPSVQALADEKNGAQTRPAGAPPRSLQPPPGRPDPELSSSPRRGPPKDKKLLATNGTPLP
Conditions: at 0.1 µM.

Experiment [15] addresses T5, Serine/threonine-protein kinase BRSK1 (Homo sapiens). The settings on record: at 1 µM.
For experiment [16], the target named is T6, Serine/threonine-protein kinase BRSK2 (Homo sapiens) (UniProt Q8IWQ3).
T6 sequence (whole entry): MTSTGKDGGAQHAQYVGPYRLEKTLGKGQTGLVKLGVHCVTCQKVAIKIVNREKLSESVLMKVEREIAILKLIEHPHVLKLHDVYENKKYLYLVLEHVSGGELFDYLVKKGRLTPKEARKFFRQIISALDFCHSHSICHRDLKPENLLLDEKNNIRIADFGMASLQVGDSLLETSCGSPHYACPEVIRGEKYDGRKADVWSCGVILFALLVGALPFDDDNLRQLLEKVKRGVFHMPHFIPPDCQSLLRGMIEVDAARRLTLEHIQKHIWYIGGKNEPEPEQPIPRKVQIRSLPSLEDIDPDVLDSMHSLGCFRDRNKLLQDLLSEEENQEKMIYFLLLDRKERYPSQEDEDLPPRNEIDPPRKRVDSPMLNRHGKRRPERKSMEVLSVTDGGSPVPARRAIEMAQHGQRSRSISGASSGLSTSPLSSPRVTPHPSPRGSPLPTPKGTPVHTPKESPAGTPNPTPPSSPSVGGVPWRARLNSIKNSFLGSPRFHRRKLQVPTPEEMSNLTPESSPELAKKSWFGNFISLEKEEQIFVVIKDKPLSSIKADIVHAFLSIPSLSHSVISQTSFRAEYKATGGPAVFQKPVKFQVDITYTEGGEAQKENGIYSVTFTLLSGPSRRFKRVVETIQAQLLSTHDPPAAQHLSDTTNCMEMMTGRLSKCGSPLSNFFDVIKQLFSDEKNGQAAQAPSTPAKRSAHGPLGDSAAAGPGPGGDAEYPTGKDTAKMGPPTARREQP
The settings on record: at 0.1 µM.

The target of experiment [17] is T6, Serine/threonine-protein kinase BRSK2 (Homo sapiens). The settings on record: at 1 µM.
Experiment [18] has as its target Calcium/calmodulin-dependent protein kinase type 1D (Homo sapiens) (UniProt Q8IU85). The settings on record: at 0.1 µM.
Experiment [19] has the same target. The settings on record: at 1 µM.
In experiment [20] the target is Calcium/calmodulin-dependent protein kinase type II subunit alpha (Homo sapiens) (UniProt Q9UQM7). Conditions: at 0.1 µM.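 Further: reported values are averages (mean inhibition of CAMK2A).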
Chain of Calcium/calmodulin-dependent protein kinase type II subunit alpha (Homo sapiens) (Q9UQM7 whole entry): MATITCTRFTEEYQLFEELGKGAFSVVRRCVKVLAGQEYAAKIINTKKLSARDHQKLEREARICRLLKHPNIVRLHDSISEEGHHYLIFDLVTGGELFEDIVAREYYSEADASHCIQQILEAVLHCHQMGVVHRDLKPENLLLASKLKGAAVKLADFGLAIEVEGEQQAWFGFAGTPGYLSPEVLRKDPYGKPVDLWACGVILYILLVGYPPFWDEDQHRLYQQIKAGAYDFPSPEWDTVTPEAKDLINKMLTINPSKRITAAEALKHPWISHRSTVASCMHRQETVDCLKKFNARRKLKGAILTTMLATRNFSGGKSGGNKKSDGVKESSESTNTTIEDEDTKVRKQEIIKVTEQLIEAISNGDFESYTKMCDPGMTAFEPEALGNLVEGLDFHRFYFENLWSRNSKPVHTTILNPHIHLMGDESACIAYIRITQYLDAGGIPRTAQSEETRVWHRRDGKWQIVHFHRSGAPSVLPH

Chain of Ribosomal protein S6 kinase alpha-6 (Homo sapiens) (Q9UK32 whole entry): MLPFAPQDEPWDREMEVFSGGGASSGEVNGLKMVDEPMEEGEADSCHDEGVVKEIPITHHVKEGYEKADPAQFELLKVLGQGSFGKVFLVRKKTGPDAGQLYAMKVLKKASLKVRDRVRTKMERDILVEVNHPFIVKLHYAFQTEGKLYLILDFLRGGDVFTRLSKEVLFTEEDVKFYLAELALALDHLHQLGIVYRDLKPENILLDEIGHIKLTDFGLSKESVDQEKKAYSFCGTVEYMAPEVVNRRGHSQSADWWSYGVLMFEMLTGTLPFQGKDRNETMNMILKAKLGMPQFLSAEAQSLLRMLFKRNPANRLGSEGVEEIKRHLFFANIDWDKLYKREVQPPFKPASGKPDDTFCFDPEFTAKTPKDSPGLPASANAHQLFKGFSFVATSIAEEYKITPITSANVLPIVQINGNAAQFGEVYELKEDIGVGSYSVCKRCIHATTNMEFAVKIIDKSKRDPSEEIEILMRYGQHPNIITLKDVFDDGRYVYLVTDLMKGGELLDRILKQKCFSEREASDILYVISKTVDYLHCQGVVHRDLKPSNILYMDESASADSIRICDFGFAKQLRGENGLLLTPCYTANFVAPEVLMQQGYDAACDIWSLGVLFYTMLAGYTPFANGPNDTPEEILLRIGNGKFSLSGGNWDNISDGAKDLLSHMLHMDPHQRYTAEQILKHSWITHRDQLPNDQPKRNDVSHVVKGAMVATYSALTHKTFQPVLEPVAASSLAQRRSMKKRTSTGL
Chain of Calcium/calmodulin-dependent protein kinase type 1D (Homo sapiens) (Q8IU85 whole entry, looked up): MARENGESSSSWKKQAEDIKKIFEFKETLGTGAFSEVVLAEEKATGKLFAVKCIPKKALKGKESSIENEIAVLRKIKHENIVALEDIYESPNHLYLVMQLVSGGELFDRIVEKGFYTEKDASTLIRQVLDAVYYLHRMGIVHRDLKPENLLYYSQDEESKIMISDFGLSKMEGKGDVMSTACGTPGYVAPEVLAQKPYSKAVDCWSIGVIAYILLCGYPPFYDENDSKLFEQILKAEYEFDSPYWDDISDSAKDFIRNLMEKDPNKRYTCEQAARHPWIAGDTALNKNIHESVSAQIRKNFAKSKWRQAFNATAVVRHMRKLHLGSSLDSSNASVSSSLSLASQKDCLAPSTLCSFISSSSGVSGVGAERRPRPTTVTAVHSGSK

By inhibition is commonly meant the drop in the measured response relative to a control, in per cent. For the compound `NS(=O)(=O)c1cccc(-c2ccc3c(NC(=O)C4CC4)n[nH]c3c2)c1`, the inhibition in experiment [1] was 0.54%; in [2], 1.71%; in experiment [3], 2.69%; in [4], 3.21%; in [5], -4.4%; in experiment [6], 0.09%. The inhibition is 0.67% in experiment [7]; -0.48% in experiment [8]; 0.34% in [9]; 3.53% in experiment [10]; -0.49% in [11]; 0.7% in [12]. Besides, the inhibition was 1.95% in experiment [13]; 6.3% in [14]; 41.3% in experiment [15]; 12.6% in experiment [16]; 51.8% in experiment [17]; -0.5% in [18]. Also, the inhibition was -0.98% in experiment [19] and -4.43% in experiment [20].

Turning to `Cc1nnc(-c2ccc(C)c(-c3ccc(C(=O)Nc4cccc(C#N)c4)cc3)c2)o1`, the inhibition in experiment [1] was 1.23%; in [2] it was 0.29%; in experiment [3], 4.49%; in [4], -1.98%; in [5], 0.76%; in [6], 1.01%. Besides, the inhibition was 3.55% in experiment [7]; 2.8% in [8]; 2.03% in experiment [9]; -0.06% in experiment [10]; 2.95% in [11]; 2.98% in [12]. In addition, the inhibition in experiment [13] worked out at 2.37%; in [14] it was 0.93%; in [15], 1.01%; in experiment [16], 2.39%; in experiment [17], 4.23%; in [18], 0.65%. For the same compound, the figures for the inhibition in experiment [19] and in experiment [20] were 0.26% and 1.97%, respectively.

For `COc1ccc(-c2coc3ncnc(N)c23)cc1`, the inhibition in experiment [1] is 2.17%; in experiment [2], 2.68%; in experiment [3] it was 1.67%; in [4], -1.21%; in experiment [5] it was -0.41%; in experiment [6] it was 2.69%. Moreover, the inhibition in experiment [7] was 2.97%; in experiment [8] it was 2.92%; in [9], 3.4%; in experiment [10], 4.54%; in experiment [11], 5.94%; in experiment [12], 3.47%. Moreover, the inhibition in experiment [13] was 1.24%; in experiment [14], 3.33%; in experiment [15] it was 4.41%; in experiment [16], 2.46%; in experiment [17] it was 4.44%; in experiment [18] it was 1.1%. Further, the inhibition in experiment [19] came to 2.41%; in [20] it was 3.92%.

For the compound `CCn1c(-c2nonc2N)nc2cnc(Oc3cccc(NC(=O)c4ccc(OCCN5CCOCC5)cc4)c3)cc21`, the inhibition worked out at 13.8% in experiment [1]; 7.56% in experiment [2]; 34.7% in experiment [3]; 15.7% in experiment [4]; 58.5% in experiment [5]; 36.3% in experiment [6]. For the same compound, the inhibition in [7] was 74.3%; in [8], 2.28%; in [9], 2.06%; in experiment [10], 2.76%; in [11] it was 3.43%; in experiment [12], 5.2%. In addition, the inhibition is 26.9% in experiment [13]; 1.86% in experiment [14]; 0.26% in [15]; 1.64% in [16]; 2.71% in [17]; -0.02% in [18]. Further, the inhibition in [19] was found to be 2.35%; in [20] it was 1.46%.

(Values after ChEMBL document CHEMBL1961873, “Compounds: GSK PKIS; Assays: Nanosyn kinase panel” (2012).)
